Assay results published in PubChem BioAssay AID651730 (NMMLSC, 2012).
A number with no mark means an inactive call. The rule behind the calls is not given here.

experiment: V-ATPase regulators in yeast, S. cerevisiae, pHLuorin, powder sets 2-3, dose response (AID 651730); conditions: S. cerevisiae vacuolar pH, pHluorin fluorescence; series mostly up to 100 µM; response, percent: at the top concentration

Row | Structure (SMILES) | response, percent
1 | O=C(Nc1ccccc1N1CCOCC1)c1cc(Cl)ccn1 | 9.85%
2 | CS(=O)(=O)c1cccc(C(=O)Nc2ccccc2N2CCOCC2)c1 | -2.07%
3 | NC(=O)c1cccc(C(=O)N2CCN(c3nc4ccc(F)cc4s3)CC2)c1 | 2.34%
4 | O=C(c1cncc(Cl)n1)N1CCN(c2nc3ccc(F)cc3s2)CC1 | -1.76%
5 | O=C(Nc1ccccc1N1CCOCC1)c1ccc(Br)o1 | -7.84%
6 | O=C(c1cccc(C(F)(F)F)n1)N1CCN(c2nc3ccc(F)cc3s2)CC1 | 5.41%
7 | O=C(Nc1ccccc1N1CCOCC1)c1cncc(Cl)n1 | -11.5%
8 | NS(=O)(=O)c1cccc(C(=O)Nc2ccccc2N2CCOCC2)c1 | -3.19%
9 | CN(C)Cc1ccc(C(=O)N2CCN(c3nc4ccc(F)cc4s3)CC2)o1 | -1.38%
10 | CC(C)(C)c1ccc(C(=O)N2CCN(c3nc4ccc(F)cc4s3)CC2)o1 | 4.73%
11 | O=C(Nc1ccccc1N1CCOCC1)c1ccc(-c2ccccc2)o1 | 0.32%
12 | CN(C)Cc1cccc(C(=O)N2CCN(c3nc4ccc(F)cc4s3)CC2)c1 | -4.07%
13 | O=C(c1ccc(Br)o1)N1CCN(c2nc3ccc(F)cc3s2)CC1 | 1.17%
14 | O=C(c1ccc(-c2ccccc2)o1)N1CCN(c2nc3ccc(F)cc3s2)CC1 | -0.43%
15 | CN(C)C(=O)c1cccc(C(=O)N2CCN(c3nc4ccc(F)cc4s3)CC2)c1 | 3.4%
16 | CC(C)(C)c1ccc(C(=O)Nc2ccccc2N2CCOCC2)o1 | -1.99%

Row | Structure (SMILES) | response, percent
17 | O=C(c1ccc(C(F)(F)F)o1)N1CCN(c2nc3ccc(F)cc3s2)CC1 | -1.21%
18 | Nc1cncc(C(=O)Nc2ccccc2N2CCOCC2)n1 | -8.51%
19 | Cc1ccnc(C(=O)N2CCN(c3nc4ccc(F)cc4s3)CC2)c1 | 1.25%
20 | Cc1ccc(C(=O)Nc2ccccc2N2CCOCC2)o1 | 7.72%
21 | N#Cc1cccc(C(=O)Nc2ccccc2N2CCOCC2)c1 | 0.04%
22 | NS(=O)(=O)c1ccc(C(=O)N2CCN(c3nc4ccc(F)cc4s3)CC2)o1 | 0.11%
23 | O=C(Nc1ccccc1N1CCOCC1)c1cccc(C(F)(F)F)c1 | 1.12%
24 | CS(=O)(=O)Cc1cccc(C(=O)N2CCN(c3nc4ccc(F)cc4s3)CC2)c1 | 1.15%
25 | N#Cc1cccc(C(=O)N2CCN(c3nc4ccc(F)cc4s3)CC2)c1 | 0.65%
26 | O=C(Nc1ccccc1N1CCOCC1)c1cc(C(F)(F)F)ccn1 | -0.77%
27 | COCc1cccc(C(=O)N2CCN(c3nc4ccc(F)cc4s3)CC2)c1 | 0.01%
28 | Cc1cccc(C(=O)Nc2ccccc2N2CCOCC2)n1 | 0.96%
29 | COCc1ccc(C(=O)Nc2ccccc2N2CCOCC2)o1 | -3.6%
30 | COCc1ccc(C(=O)N2CCN(c3nc4ccc(F)cc4s3)CC2)o1 | -1.66%
31 | O=C(c1cc(C(F)(F)F)ccn1)N1CCN(c2nc3ccc(F)cc3s2)CC1 | -2.05%
